The text below walks through data of ChEMBL document CHEMBL3988442, “University of Dundee, Small-Polar-MMV Screening Library” (2021).

For part of these data: Results with a measured potency or affinity are listed apart.

Holding throughout (set-up): scale not given: direction of the effect not stated beside the values
Experiment [1] deals with Protein translocase subunit SecA (Escherichia coli (strain K12)) (UniProt P10408). In words: Assay to Identify E. coli SecA ATPase Inhibitors. In kind it is functional. To be noted: 30 µM.
Protein translocase subunit SecA (Escherichia coli (strain K12)), sequence (P10408 whole entry): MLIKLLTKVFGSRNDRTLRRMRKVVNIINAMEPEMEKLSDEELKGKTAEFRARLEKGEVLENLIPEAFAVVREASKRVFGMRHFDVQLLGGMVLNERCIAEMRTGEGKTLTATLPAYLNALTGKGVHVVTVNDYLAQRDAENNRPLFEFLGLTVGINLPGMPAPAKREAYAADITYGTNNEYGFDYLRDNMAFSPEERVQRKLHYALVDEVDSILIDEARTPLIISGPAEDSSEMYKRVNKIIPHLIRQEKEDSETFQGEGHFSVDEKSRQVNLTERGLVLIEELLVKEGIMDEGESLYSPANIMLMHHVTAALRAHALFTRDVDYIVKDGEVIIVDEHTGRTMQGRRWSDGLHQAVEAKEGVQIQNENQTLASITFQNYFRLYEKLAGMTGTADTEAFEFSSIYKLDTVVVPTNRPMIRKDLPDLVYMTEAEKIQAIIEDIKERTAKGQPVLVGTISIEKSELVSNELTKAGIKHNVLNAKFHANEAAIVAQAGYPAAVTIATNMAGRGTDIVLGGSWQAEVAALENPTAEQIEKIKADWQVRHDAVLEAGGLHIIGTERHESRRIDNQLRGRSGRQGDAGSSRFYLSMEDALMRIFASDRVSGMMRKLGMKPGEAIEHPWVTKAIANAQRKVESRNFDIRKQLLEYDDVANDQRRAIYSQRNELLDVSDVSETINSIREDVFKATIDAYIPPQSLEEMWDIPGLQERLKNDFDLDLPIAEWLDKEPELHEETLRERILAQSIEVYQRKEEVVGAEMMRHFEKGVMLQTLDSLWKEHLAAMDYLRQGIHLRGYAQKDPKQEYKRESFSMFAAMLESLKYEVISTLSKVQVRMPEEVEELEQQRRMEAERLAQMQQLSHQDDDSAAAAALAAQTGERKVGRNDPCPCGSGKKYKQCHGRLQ
Experiment [2] deals with T1, Ubiquitin-activating enzyme e1, putative (Leishmania donovani (strain BPK282A1)) (UniProt E9BSI1).
T1 sequence (whole entry): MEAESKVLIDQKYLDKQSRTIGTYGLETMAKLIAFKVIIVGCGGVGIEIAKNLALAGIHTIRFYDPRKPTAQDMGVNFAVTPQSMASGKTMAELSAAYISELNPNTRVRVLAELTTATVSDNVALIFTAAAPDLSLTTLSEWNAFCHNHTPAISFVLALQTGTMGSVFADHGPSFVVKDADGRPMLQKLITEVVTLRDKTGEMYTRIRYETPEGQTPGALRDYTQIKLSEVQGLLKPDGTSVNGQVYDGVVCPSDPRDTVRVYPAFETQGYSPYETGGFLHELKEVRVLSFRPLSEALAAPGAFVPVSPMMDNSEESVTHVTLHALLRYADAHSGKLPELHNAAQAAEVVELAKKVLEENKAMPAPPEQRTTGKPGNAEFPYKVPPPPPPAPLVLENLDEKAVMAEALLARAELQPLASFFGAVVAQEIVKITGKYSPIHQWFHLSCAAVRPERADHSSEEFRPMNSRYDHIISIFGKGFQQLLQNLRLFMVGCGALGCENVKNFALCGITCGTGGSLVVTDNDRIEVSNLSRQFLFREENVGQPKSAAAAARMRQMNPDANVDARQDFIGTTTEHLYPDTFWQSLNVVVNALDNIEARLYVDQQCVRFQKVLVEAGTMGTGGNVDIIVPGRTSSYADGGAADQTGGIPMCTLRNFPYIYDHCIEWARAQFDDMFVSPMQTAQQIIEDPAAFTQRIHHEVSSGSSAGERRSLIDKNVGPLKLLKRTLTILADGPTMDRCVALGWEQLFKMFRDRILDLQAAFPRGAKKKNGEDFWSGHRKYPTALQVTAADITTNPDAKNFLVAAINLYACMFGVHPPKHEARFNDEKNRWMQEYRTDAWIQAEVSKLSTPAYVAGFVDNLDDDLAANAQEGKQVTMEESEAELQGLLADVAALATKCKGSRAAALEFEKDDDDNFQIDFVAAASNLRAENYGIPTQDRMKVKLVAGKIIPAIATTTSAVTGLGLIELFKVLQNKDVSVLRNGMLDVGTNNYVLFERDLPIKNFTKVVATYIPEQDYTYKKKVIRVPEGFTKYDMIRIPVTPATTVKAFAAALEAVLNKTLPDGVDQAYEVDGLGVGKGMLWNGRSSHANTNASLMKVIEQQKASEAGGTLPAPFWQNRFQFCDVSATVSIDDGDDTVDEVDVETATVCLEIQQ
As to the kind of experiment: Leishmania donovani Ubiquitin Activating Enzyme (LdE1). To be noted: 30 µM. It is filed as functional.

The target in experiment [3] is AMP-activated protein kinase, AMPK (Homo sapiens) (UniProt P54646+O43741+P54619+Q9UGJ0+Q9Y478+Q13131+Q9UGI9). In words: AMP-dependent Kinase enzyme assay. An in vitro enzyme assay that detects ADP turnover that is directly proportional to AMPK activity. This uses naive AMPK that is activated during the assay with MK-8722. It is filed as functional. To be noted: 30 µM.

In experiment [4] the target is Sialic acid-binding Ig-like lectin 9 (Homo sapiens) (UniProt Q9Y336). As to the kind of experiment: Hs-Siglec9 ALPHAscreen SOP 20170721. The following applies: 10 µM. (In general: In Alpha technology, singlet oxygen from a donor bead excites a nearby acceptor bead.)
Sialic acid-binding Ig-like lectin 9 (Homo sapiens), sequence (Q9Y336 whole entry): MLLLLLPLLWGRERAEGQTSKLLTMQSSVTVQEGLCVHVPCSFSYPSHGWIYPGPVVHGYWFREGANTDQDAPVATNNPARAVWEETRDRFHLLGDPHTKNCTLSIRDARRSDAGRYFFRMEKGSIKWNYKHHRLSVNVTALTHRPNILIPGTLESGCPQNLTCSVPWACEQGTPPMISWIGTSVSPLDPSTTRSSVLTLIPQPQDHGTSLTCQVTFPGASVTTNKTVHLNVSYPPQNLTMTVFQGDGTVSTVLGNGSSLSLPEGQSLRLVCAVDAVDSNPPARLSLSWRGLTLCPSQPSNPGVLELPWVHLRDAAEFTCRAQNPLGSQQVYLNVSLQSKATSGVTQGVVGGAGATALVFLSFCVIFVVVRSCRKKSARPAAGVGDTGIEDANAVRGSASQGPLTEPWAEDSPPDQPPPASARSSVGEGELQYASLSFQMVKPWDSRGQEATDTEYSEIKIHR
The test system of the next experiment is Trypanosoma cruzi. In words: Trypanosoma cruzi phosphomannomutase and mannose-1-phosphate guanylyltransferase assay. It is filed as functional. To be noted: 10 µM.
Experiment [5] addresses T2, Arginase-2, mitochondrial (Homo sapiens) (UniProt P78540).
T2 sequence (whole entry): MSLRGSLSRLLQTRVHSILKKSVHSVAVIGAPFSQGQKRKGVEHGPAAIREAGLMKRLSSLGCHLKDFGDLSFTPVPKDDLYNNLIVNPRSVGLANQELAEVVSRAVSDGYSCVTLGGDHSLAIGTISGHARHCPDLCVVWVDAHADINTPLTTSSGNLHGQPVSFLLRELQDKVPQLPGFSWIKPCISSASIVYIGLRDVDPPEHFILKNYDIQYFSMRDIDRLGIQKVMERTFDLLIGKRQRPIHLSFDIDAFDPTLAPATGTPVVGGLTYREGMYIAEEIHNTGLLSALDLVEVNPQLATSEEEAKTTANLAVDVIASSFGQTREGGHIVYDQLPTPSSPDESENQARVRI
As to the kind of experiment: in vitro enzyme assay to detect the production of urea directly proportional to the activity of Arginase II. Also: in the data most compounds retested in dose-response had high values. To be noted: 33.3 µM. It is filed as functional.

Experiment [6] deals with T3, Proteasome subunit beta (Trypanosoma cruzi) (UniProt O96673).
T3 sequence (whole entry): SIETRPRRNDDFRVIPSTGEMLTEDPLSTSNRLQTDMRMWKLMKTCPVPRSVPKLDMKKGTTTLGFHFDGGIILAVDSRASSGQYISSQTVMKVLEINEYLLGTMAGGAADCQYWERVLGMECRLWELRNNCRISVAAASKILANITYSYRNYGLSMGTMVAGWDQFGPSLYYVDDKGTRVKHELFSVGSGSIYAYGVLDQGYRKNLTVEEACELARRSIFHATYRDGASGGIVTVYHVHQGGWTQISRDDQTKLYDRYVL
In words: Trypanosoma cruzi proteasome chymotrypsin-like activity (TcProtChymo) assay. Also: in the data most compounds retested in dose-response had high values. It is filed as functional. To be noted: 9.37 µM.

For a further experiment, the species on record is Homo sapiens. In words: To identify inhibition of the IFN signalling (Jak-Stat) pathway via expression of an eGFP reporter gene under the control of an IFN-stimulated response element (ISRE) containing MxA promoter. The following applies: 30 µM. In kind it is functional. On the technique in general: Reporter assays use an easily measured gene product as a stand-in for the process of interest.

Experiment [7] has as its target T4, Tyrosyl-tRNA synthetase, putative (Trypanosoma cruzi (strain CL Brener)) (UniProt Q4DSP6).
T4 sequence (whole entry): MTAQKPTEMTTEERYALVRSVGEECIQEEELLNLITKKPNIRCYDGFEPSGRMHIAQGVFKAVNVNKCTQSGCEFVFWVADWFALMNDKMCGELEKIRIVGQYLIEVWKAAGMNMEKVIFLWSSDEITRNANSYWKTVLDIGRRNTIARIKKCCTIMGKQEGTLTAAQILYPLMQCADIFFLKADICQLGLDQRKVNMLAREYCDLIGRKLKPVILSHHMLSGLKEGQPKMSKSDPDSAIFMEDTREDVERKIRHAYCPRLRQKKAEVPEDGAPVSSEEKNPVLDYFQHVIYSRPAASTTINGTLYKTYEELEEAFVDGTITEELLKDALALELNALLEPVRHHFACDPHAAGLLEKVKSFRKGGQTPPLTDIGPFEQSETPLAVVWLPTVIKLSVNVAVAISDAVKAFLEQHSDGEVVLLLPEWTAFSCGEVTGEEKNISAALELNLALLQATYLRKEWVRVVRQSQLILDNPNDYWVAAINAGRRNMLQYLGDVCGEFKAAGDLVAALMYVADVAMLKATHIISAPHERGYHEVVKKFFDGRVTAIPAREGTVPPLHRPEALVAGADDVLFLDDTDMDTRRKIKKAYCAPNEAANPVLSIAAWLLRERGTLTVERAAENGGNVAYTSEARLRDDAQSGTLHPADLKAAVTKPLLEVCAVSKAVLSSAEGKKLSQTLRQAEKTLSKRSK
In words: Trypanosoma cruzi tyrosyl tRNA synthetase (TcYRS) _High Tyrosine SOP. Also: in the data most compounds retested in dose-response had high values. It is filed as functional. To be noted: 30 µM.

The target of experiment [8] is T4, Tyrosyl-tRNA synthetase, putative (Trypanosoma cruzi (strain CL Brener)). In words: Trypanosoma cruzi tyrosyl tRNA synthetase (TcYRS) SOP. In kind it is functional. To be noted: 30 µM.
In experiment [9] the target is Chromo domain-containing protein 1 (Saccharomyces cerevisiae (strain ATCC 204508 / S288c) (Baker's yeast)) (UniProt P32657). As to the kind of experiment: ScCHD-1 Enzyme Inhibition Assay. Also: in the data most compounds retested in dose-response had high values. It is filed as functional. The following applies: 30 µM.
Chromo domain-containing protein 1 (Saccharomyces cerevisiae (strain ATCC 204508 / S288c) (Baker's yeast)), sequence (P32657 whole entry, the tested form may be a part): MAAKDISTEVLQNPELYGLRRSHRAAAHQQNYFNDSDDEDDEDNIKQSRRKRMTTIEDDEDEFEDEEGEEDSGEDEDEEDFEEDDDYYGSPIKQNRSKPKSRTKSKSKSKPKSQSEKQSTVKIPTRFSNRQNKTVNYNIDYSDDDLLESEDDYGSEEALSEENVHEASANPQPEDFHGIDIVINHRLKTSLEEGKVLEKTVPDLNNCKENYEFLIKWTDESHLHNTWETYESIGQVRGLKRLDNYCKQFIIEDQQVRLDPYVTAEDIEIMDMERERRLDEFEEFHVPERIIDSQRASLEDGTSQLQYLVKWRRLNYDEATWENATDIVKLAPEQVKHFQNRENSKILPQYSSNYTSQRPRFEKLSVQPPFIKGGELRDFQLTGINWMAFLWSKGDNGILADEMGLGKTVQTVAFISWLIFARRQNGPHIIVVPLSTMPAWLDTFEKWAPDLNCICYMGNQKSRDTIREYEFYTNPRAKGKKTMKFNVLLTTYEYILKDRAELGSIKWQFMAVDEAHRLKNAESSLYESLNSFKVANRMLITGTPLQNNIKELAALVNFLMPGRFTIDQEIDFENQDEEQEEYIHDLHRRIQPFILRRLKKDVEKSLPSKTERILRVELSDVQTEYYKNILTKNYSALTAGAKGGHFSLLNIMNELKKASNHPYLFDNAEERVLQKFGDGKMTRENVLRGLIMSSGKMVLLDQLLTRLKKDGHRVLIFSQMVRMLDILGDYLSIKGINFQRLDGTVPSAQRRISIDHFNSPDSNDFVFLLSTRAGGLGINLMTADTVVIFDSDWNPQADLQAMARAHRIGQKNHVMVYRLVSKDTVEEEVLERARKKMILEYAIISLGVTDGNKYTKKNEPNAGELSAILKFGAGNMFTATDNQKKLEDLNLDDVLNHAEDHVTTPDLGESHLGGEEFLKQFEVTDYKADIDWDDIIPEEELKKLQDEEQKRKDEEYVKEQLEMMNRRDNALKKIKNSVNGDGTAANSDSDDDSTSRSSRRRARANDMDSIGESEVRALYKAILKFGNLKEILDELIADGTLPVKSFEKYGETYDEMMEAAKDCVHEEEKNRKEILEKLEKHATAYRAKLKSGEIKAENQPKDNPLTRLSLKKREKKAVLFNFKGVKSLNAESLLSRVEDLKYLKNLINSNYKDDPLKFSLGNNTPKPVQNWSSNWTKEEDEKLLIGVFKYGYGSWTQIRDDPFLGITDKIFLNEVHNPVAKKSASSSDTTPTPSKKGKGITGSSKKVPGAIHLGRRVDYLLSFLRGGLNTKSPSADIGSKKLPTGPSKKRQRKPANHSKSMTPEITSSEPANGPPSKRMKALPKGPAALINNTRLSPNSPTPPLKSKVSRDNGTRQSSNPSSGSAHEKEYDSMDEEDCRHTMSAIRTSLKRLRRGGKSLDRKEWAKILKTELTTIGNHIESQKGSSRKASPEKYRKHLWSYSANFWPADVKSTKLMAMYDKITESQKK

Take `Cc1ccc(N2CCCC(NCc3nc(C)c(C)o3)C2)nn1` (centres undefined): the Percent Effect in [1] was -2.18%; in experiment [2] it was -1.27%; in experiment [3], -3.24%; in [4], 1.76%; in the experiment with Trypanosoma cruzi, 9.54%; in experiment [5] it was -1.07%. Besides, the Percent Effect in experiment [6] was -2.4%; in the experiment filed under Homo sapiens it was 2.43%; in experiment [7], 3.12%; in [8] it was 15.2%; in experiment [9] it was -25.4%.
As for `COC(=O)Cn1cccc(S(=O)(=O)N2CCC(C)CC2)c1=O`, the Percent Effect in [1] is -2.33%; in experiment [2], 20%; in experiment [3], -5.59%; in experiment [4], -8.73%; in the experiment with Trypanosoma cruzi, 2.75%; in experiment [5] it was 92.1%. In addition, the Percent Effect in experiment [6] is 14.8%; in the experiment filed under Homo sapiens, 15.8%; in experiment [7], 2.12%; in experiment [8], 10.3%; in [9] it was -10.4%.
`Cc1ccc(CCNC(=O)N2CCCC(Cc3nccn3C)C2)cn1` (centres undefined): the Percent Effect is -5.16% in [1]; 0% in experiment [2]; -1.4% in experiment [3]; 2.27% in experiment [4]; 4.49% in the experiment on Trypanosoma cruzi; -2.5% in [5]. In addition, the Percent Effect in experiment [6] was 9.89%; in the experiment filed under Homo sapiens, 16.9%; in experiment [7], 7.92%; in [8] it was 13.4%; in experiment [9] it was -0.907%.
Turning to `CC(C)NC(=O)N1CCN(S(=O)(=O)C2CC2)CC2(CC(=O)N(C)C2)C1` (centres undefined), the Percent Effect in experiment [1] is -4.24%; in experiment [2], 10.4%; in [3] it was 5.32%; in experiment [4], -0.477%; in the experiment with Trypanosoma cruzi, 5.23%; in experiment [5], -5.81%. Besides, the Percent Effect is -2.79% in [6]; 12.6% in the experiment filed under Homo sapiens; 1.06% in experiment [7]; 6.41% in experiment [8]; -4.42% in experiment [9].
As to `CCOCC(=O)NC1(c2cccc(Br)c2)CC1`, the Percent Effect in experiment [1] is -8.13%; in experiment [2], 0%; in experiment [3], 0.838%; in experiment [4], 9.79%; with Trypanosoma cruzi, -3.67%; in experiment [5], -2.38%. Besides, the Percent Effect in [6] was 7.76%; in the experiment filed under Homo sapiens, 13.1%; in [7] it was -1.59%; in experiment [8], -2.44%; in [9], -3.38%.
For `N#Cc1cccc(CS(=O)(=O)NCCC(O)c2ccccc2)c1` (centres undefined), the Percent Effect in [1] was 13%; in experiment [2] it was 5.33%; in experiment [3], -6.17%; in experiment [4] it was 7.18%; in the experiment with Trypanosoma cruzi, 4.77%; in experiment [5], 15.1%. Moreover, the Percent Effect in [6] was 16.2%; in the experiment filed under Homo sapiens it was 3.01%; in experiment [7], 4.92%; in [8] it was 16.1%; in [9], -6.38%.
Consider `Cc1cc(C(=O)N2CC[C@@H]3CN(c4ncccn4)CCO[C@@H]3C2)c(C)o1`, for which the Percent Effect in [1] was -0.56%; in experiment [2] it was 16.2%; in [3], -3.77%; in experiment [4], -14.6%; in the experiment on Trypanosoma cruzi it was 0.0978%; in experiment [5] it was 6.69%. In addition, the Percent Effect in [6] was 29%; in the experiment filed under Homo sapiens, -4.39%; in [7], 6.49%; in experiment [8], 20.5%; in experiment [9] it was -4.19%.
Take `CC(=O)N1CC(=O)N(c2cnn(C)c2)CC12CCN(Cc1ccoc1)C2` (centres undefined): the Percent Effect in [1] is -1.18%; in [2], 5.41%; in experiment [3], 1.2%; in experiment [4] it was -0.95%; with Trypanosoma cruzi it was 1.95%; in [5] it was 1.25%. In addition, the Percent Effect was -1.61% in [6]; 5.16% in the experiment listed under Homo sapiens; 2.97% in [7]; 11% in experiment [8]; -1.77% in experiment [9].
Regarding `COCC(=O)N1CCC(c2nc3ccc(-c4ccccc4)cn3n2)CC1`, the Percent Effect in [1] was 1.49%; in [2], -153%; in [3] it was 4.81%; in experiment [4] it was 3.2%; in the experiment on Trypanosoma cruzi, -1.19%; in experiment [5], 4.79%. Also, the Percent Effect was 13.4% in experiment [6]; 15.6% in the experiment listed under Homo sapiens; 0% in experiment [7]; 3.7% in [8]; -1.08% in [9].
